# Only some compounds are listed: those with a hit (about 10% of all), similar ones and a draw of the others.
# Pf growth 48h – P. falciparum growth inhibition at 48 hours (one generation) | P. falciparum luciferase growth in erythrocytes, 48 h | Potency, µM (doses to about 28.7 µM), for inactives: at the highest dose activity change, negative = inhibition, hits mostly inhibitors | 5.9% of 310,000 active | AID 504832; active = well fitted inhibition curve with a large enough effect; inconclusive = small, poorly fitted or top-dose-only effect, or another doubt; inactive = no such curve, though single readings can be large or run the other way; note: % is set by controls: 0 for no effect and ±100 for the full control effect
#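 Growth was read as firefly luciferase luminescence after a 48 h, 37 C, 5% CO2 exposure of compounds to reporter-bearing P. falciparum cultures (0.1% parasitemia, 2% hematocrit final) in Albumax-supplemented RPMI 1640.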
# Pf growth 96h – inhibits malaria parasite growth, 96 h. P. falciparum luciferase reporter growth, 96 h. Potency, µM (series often up to 28.7 µM), inactives show at the highest dose activity change, negative = inhibition, most hits filed as inhibitors. 6.9% of 320,000 active. AID 504834; active = well fitted inhibition curve with a large enough effect; inconclusive = small, poorly fitted or top-dose-only effect, or another doubt; inactive = no such curve, though single readings can be large or run the other way; note: % is set by controls: 0 for no effect and ±100 for the full control effect
#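 Parasite growth measured via integrated firefly luciferase reporter in P. falciparum. Infected erythrocytes at 2% hematocrit, 0.05% parasitemia final were treated 96 hours at 37 C under 5% CO2, and luminescence was read.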
# NS1 function inh – influenza NS1 inhibition; AID 2326; 0.4% of 270,000 active; Potency, µM (titrated, usually from 46.1 µM), inactives show at the highest dose activity, positive = more growth; note: actives are rising curves; nearly all actives have a fitted effect of over 50% in size
#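 A cell-based growth assay was used: compounds that relieve NS1-induced slow growth of budding yeast raise OD600. Assay medium was yeast nitrogen base with ammonium sulphate and -URA supplement, pH 6.0, with 2% galactose.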
# SARS PLP yeast – SARS-CoV PLP inhibition in yeast. S. cerevisiae expressing SARS-CoV PLpro, growth rescue. Potency, µM (highest dose often 32.9 µM), inactives show top-dose activity, positive = growth rescue, hits mostly activators. 0.19% of 330,000 active. AID 485353; note: 0% is about no effect; nearly all actives have a fitted effect of over 55% in size
# Numbers without * were called inactive; i = inactive; ? = inconclusive; · = no result shown; [ ] = remark or other dose. Unless noted, calls come from the whole dose curve. Potency is the fitted concentration of half-maximal effect.
SMILES,Pf growth 48h,Pf growth 96h,NS1 function inh,SARS PLP yeast
CCOc1ccc(S(=O)(=O)N2CCN(C(=S)NC3CC3)CC2)cc1,4.1µM*,?,·,-2%
O=C(NCc1ccc(Cl)cc1)C1CCN(C(=O)c2ccc(Cl)cc2)CC1,?,?,·,-5%
Cc1c(CN2CCc3c([nH]c4ccccc34)C2CC(C)C)cnn1C (stereo unspecified),-28%,0%,-3%,3%
O=C1CCSc2ccc(Cl)cc2N1Cc1ccc(Cl)cc1,?,15µM*,3%,-7%
NC(=O)[C@@H]1CCOc2c(I)cc([N+](=O)[O-])cc2C(=O)N[C@@H](CO)C(=O)NCC(=O)N1,6%,-12%,16%,8%
CCCCOc1ccc(N2C(N)=NC(N)=NC23CCCCC3)cc1,10µM*,?,-19%,1%
Cc1ccc(-c2nnc(N3CCN(C(=O)CSc4ncn[nH]4)CC3)c3ccccc23)cc1,10µM*,·,-19%,8%
Cc1ccnc2c(N3C(=O)C4C5c6ccccc6C(c6ccccc65)C4C3=O)cccc12 (stereo unspecified),?,5.2µM*,-8%,10%
CCN1CCN(Cc2ccc(NC(=O)c3cc(NC(=O)N4CCNC4=O)cc(OC)c3)cc2C(F)(F)F)CC1,5.2µM*,4.1µM*,1%,1%
O=[N+]([O-])c1ccc(N2CCN(S(=O)(=O)c3ccc(Cl)cc3)CC2)cc1NCc1cccnc1,7.4µM*,?,1%,1%
CC(C)(C)c1cc(=O)n(-c2ccccc2)[nH]1,?,10µM*,-53%,-82%
Cc1ccc2c(Cl)cc(Cl)c(OCC(=O)NC(C)(C)C)c2n1,12µM*,?,·,-1%
Cc1ccc(CNc2ncnc3cc(Cl)ccc23)cc1,?,?,-53%,-4%
CC(C)NS(=O)(=O)c1ccc(NC(=S)NC(=O)c2ccc(-c3ccccc3)cc2)cc1,6.6µM*,2.6µM*,1%,-6%
N#C/C(=C\c1cn(-c2ccccc2)nc1-c1cc2ccccc2o1)c1nc2ccccc2[nH]1,1µM*,0.66µM*,0%,-4%
C/C(=N\Nc1nc2ccccc2[nH]1)c1ccc(Cl)s1,0.93µM*,?,21%,-1%
CC#C[C@]1(O)CC[C@H]2[C@@H]3CCC4=CC(=O)CCC4=C3[C@@H](c3ccc(N(C)C)cc3)C[C@@]21C,13µM*,6.7µM*,-39%,-7%
O=C(c1cc(F)ccc1F)C1CCCN(Cc2cc(Cl)ccc2O)C1 (stereo unspecified),4.1µM*,?,-20%,1%
COc1ccc(C[C@@H]2CN3C(=NC[C@@H]3Cc3ccc(O)cc3)N2C[C@H](C)NC(=O)CCC2CCCCC2)cc1,1.2µM*,0.74µM*,2%,1%
COc1ccccc1C(=O)C1CCCN(C(=O)c2cccnc2SC)C1 (stereo unspecified),5.2µM*,68%,0%,0%
CCn1ccnc1[C@@H]1C[C@H]2CN(Cc3ccccc3OC)C(=O)[C@]23CCCN13,11%,9.3µM*,-1%,0%
CCOC(=O)CSc1nnc(-c2cc(OC)c(OC)c(OC)c2)o1,1%,41%,2%,0%
COc1ccc(NC(=S)N2CCN(S(=O)(=O)c3ccc(F)cc3)CC2)cc1,?,?,-2%,1%
COc1cc(NC(=O)c2ccno2)cc(C(=O)Nc2cccc(C(F)(F)F)c2)c1,?,?,-3%,-5%
Cc1cc(NC(c2cccnc2)c2ccc3cccnc3c2O)no1 (stereo unspecified),2.1µM*,4.1µM*,-125%,7.1µM*
SMILES,Pf growth 48h,Pf growth 96h,NS1 function inh,SARS PLP yeast
COc1ccc(-c2oc3ncn(CCN4CCOCC4)c(=N)c3c2-c2ccc(OC)cc2)cc1,7.4µM*,22%,-10%,-7%
CC1(C)Cc2c(cnn2-c2cccc(F)c2)C(NC(=O)c2csnn2)C1 (stereo unspecified),39%,6.6µM*,-43%,-1%
COc1ccc(CCNC(=O)c2ccccc2NC(=O)CN2CCN(c3ccccc3O)CC2)cc1,10µM*,7.4µM*,·,5%
Cc1ccnc(N2CCCC(C(=O)NCc3cccs3)C2)n1 (stereo unspecified),-9%,9.3µM*,7%[9.22 µM],6%
OCC[C@H]1C[C@H](O)[C@@H](O)[C@]2(Cc3ccccc3CCO2)O1,9%,-27%,·,-15%
Cc1ccc(Nc2cc(C)nc3ccc(C)cc23)cc1,-105%,0.042µM*,16%,3%
CCN(C(=O)CSc1nnc(SC)s1)c1c(N)n(Cc2ccccc2)c(=O)[nH]c1=O,-9%,-19%,·,-5%
CN(C(=O)c1ccc(OC2CCN(CCc3ccccc3)CC2)cc1)C1CCCCC1,-17%,11%,-5%,0%
CCC(=O)NC(Nc1sc2c(c1C(=O)OC)CCN(C)C2)(C(F)(F)F)C(F)(F)F,?,?,-1%,16%
CC(C)N=C1NN=C(c2ccc(F)cc2)CS1,i,233%,·,-4%
CNC(=O)C(C)Sc1ccc(S(=O)(=O)N2CCOCC2)cn1 (stereo unspecified),38%,30%,·,7%
O=C(CCSc1nc2ccccc2s1)N/N=C/c1c(O)ccc2ccccc12,?,2.9µM*,?,-8%
COc1ccc(-c2cc(C(=O)Nc3cc(OC)cc(C(=O)Nc4cccc(C(F)(F)F)c4)c3)[nH]n2)cc1,1.9µM*,1.3µM*,5%,-3%
NC(=O)NOCc1ccccc1,4%,54%,1%,3%
CC(=O)c1ccc(OCC(=O)OCC(=O)Nc2sccc2C(N)=O)cc1,5%,8%,·,5%
COc1ccc(CCC(C)NCc2cc(OC)cc(OC)c2)cc1 (stereo unspecified),-22%,6%,-9%,-3%
C=CCN([C@@H](CC(C)C)C(=O)OC)S(=O)(=O)N(CC=C)[C@@H](CC(C)C)C(=O)OC,4.7µM*,?,·,3%
CCNc1ccc(C(=O)OCC(=O)Nc2cc(C)on2)cc1[N+](=O)[O-],3%,-28%,·,-1%
CCOc1ccc2[nH]c3c(NCCN(CC)CC)ncnc3c2c1,2.3µM*,2.1µM*,0%,-5%
Cc1cc(N2CCN(c3ccccc3)CC2)nc(-n2nc(C)cc2C)n1,3.7µM*,-29%,-213%,-5%
CCOc1ccc(C(=O)NCC2CCN(CC3CCCCC3)CC2)cc1,42%,5.9µM*,9%,2%
Cc1cccc(CCNC(=O)CCS(=O)(=O)c2cc3c(cc2C)NC(=O)CO3)c1,7%,?,-8%,-2%
CCN(CC)C(=O)/C(C#N)=C/c1cc(O)c(O)c([N+](=O)[O-])c1,-29%,?,·,·
Clc1ccc2c(NCCNc3ccnc4cc(Cl)ccc34)ccnc2c1,·,·,-6%,·
COc1ccccc1/C=N/NC(=O)c1cc2c(ccc3ccccc32)o1,0%,2%,6%,-7%
SMILES,Pf growth 48h,Pf growth 96h,NS1 function inh,SARS PLP yeast
COCCNC(=O)c1c(N)n(/N=C/c2ccc(F)cc2)c2nc3ccccc3nc12,-1%,?,10%,-1%
CCCn1c2ccc(F)cc2c2nnc(NN)nc21,?,1%,·,-4%
COc1ccc(CCNC(=O)C(=O)NCC2CCCN2S(=O)(=O)c2ccccc2)cc1 (stereo unspecified),-38%,12µM*,·,1%
O=C(N[C@@H](Cc1ccccc1)C(=O)Nc1ccc(F)cc1)C1CCNCC1,6%,-13%,0%,-1%
Cc1ccc(N2C(=O)c3ccccc3C2C(=O)c2ccc(C)c(C)c2O)cc1 (stereo unspecified),?,5.2µM*,1%,-3%
COc1ccc(-c2nc(CSCC(=O)NC3CCCc4ccccc43)c(C)o2)cc1OC (stereo unspecified),·,8.3µM*,-5%,-18%

# High-throughput results: PubChem BioAssay, National Center for Advancing Translational Sciences (NCATS)
